# Columns and labels:
# [1] = molecular target: T1, Dual specificity mitogen-activated protein kinase kinase 6 (Homo sapiens) (UniProt P52564); conditions: at 1 µM
# T1 sequence (whole entry): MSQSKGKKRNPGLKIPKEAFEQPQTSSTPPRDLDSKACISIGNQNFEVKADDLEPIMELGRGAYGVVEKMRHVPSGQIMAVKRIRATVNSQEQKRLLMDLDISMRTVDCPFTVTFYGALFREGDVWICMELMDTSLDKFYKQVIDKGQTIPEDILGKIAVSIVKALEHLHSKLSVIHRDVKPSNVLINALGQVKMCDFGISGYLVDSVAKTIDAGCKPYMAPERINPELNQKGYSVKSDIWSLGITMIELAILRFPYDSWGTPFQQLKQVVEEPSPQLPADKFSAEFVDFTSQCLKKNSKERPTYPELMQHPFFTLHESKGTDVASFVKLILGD
# [2] = molecular target: T1, Dual specificity mitogen-activated protein kinase kinase 6 (Homo sapiens); conditions: at 10 µM
# [3] = molecular target: Myosin light chain kinase, smooth muscle (Homo sapiens) (UniProt Q15746); conditions: at 1 µM
# Myosin light chain kinase, smooth muscle (Homo sapiens), sequence (Q15746 whole entry): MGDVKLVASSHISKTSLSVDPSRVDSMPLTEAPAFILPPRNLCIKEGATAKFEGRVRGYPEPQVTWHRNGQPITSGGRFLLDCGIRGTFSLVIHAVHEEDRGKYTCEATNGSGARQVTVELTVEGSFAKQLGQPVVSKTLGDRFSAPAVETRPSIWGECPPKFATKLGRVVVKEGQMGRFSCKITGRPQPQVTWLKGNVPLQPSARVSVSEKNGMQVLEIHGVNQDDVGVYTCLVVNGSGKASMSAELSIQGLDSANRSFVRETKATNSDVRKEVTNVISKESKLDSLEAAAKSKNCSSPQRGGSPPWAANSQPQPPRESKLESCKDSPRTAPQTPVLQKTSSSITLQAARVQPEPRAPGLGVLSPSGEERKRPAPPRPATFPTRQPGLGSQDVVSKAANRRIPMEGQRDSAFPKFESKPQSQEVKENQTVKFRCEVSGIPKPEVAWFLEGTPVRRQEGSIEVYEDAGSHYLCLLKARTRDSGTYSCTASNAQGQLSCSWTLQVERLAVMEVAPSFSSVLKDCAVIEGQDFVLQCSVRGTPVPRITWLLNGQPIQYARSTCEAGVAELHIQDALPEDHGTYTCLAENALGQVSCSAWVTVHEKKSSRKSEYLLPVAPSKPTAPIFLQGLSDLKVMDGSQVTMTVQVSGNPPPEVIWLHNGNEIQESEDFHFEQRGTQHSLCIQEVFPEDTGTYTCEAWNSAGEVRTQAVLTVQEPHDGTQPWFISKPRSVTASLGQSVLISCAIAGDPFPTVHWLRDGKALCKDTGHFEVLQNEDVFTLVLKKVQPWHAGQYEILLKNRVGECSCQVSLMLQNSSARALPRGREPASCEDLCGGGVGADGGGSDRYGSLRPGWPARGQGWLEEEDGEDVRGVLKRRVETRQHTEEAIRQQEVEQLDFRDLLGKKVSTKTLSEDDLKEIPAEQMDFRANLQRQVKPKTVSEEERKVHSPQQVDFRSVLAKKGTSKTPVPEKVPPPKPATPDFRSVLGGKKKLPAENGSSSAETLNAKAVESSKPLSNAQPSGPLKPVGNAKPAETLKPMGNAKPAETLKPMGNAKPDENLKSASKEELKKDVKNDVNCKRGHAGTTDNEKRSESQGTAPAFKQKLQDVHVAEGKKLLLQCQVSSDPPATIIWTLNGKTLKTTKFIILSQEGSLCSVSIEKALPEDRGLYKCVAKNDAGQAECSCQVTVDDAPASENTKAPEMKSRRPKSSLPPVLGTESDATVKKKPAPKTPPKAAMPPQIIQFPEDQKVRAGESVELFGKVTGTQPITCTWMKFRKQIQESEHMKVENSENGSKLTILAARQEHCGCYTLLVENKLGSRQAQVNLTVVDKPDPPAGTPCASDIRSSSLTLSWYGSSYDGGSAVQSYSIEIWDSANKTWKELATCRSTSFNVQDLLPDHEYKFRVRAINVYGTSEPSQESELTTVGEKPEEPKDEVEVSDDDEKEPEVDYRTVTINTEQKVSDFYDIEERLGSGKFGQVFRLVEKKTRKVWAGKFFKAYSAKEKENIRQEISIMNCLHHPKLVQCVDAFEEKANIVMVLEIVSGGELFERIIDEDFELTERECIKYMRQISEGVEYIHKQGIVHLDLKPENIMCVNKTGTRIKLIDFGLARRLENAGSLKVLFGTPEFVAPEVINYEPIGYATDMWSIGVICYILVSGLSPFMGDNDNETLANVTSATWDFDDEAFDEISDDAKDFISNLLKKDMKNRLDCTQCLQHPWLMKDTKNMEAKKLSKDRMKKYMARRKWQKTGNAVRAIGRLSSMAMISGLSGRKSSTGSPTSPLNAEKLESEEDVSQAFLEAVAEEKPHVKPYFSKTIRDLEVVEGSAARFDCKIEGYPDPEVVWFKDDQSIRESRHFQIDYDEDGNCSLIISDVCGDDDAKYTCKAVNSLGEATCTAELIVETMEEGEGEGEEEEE
# [4] = molecular target: Myosin light chain kinase, smooth muscle (Homo sapiens) (UniProt Q15746); conditions: at 10 µM
# [5] = molecular target: Mitogen-activated protein kinase kinase kinase 9 (Homo sapiens) (UniProt P80192); conditions: at 10 µM
# [6] = molecular target: Serine/threonine-protein kinase MRCK alpha (Homo sapiens) (UniProt Q5VT25); conditions: at 10 µM
# Serine/threonine-protein kinase MRCK alpha (Homo sapiens), sequence (Q5VT25 whole entry): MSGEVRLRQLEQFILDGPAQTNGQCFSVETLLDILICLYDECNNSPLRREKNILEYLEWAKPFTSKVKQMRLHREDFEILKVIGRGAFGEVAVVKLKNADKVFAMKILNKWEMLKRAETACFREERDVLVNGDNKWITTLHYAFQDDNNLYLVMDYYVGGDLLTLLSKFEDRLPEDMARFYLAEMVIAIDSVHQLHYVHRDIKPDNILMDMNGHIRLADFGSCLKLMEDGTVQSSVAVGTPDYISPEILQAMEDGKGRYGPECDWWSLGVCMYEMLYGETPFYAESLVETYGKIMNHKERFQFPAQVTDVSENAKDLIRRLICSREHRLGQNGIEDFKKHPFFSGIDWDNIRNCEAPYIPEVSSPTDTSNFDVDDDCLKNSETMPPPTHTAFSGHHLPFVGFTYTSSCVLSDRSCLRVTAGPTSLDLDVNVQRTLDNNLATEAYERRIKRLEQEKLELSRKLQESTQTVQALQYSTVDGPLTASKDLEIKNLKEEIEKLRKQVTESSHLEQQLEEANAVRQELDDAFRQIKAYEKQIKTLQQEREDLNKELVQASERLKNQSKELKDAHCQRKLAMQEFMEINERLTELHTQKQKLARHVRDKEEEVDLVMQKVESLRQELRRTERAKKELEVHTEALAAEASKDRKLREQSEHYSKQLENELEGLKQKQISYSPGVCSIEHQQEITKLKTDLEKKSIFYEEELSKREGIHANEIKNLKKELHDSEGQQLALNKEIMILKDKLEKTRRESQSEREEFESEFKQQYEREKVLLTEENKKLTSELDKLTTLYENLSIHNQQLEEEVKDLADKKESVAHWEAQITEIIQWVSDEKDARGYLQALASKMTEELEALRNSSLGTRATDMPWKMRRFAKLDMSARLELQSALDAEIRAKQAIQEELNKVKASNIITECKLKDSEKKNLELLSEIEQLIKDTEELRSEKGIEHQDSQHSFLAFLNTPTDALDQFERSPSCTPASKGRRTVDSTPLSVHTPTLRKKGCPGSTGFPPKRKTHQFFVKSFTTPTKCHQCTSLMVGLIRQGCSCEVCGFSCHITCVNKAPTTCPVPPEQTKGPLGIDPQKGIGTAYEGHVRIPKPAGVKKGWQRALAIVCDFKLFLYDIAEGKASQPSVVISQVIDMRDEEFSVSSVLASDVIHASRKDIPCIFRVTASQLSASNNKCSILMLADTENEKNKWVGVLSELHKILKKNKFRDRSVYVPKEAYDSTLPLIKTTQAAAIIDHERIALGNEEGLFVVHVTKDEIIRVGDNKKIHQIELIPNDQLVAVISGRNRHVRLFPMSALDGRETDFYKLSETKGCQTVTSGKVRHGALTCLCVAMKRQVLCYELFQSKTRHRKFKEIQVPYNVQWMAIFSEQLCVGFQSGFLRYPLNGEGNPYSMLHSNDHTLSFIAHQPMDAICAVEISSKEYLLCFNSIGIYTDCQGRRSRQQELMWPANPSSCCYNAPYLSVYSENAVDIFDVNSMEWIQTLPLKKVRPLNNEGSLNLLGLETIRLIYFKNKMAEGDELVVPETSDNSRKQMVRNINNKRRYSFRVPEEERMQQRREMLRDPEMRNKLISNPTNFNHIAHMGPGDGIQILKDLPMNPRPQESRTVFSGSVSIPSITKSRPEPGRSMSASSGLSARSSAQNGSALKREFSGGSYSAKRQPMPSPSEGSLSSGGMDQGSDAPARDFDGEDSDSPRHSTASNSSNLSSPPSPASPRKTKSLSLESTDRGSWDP
# [7] = molecular target: Ribosomal protein S6 kinase alpha-5 (Homo sapiens) (UniProt O75582); conditions: at 1 µM
# [8] = molecular target: Ribosomal protein S6 kinase alpha-5 (Homo sapiens) (UniProt O75582); conditions: at 10 µM
# [9] = molecular target: T2, Serine/threonine-protein kinase 4 (Homo sapiens) (UniProt Q13043); conditions: at 10 µM
# T2 sequence (whole entry): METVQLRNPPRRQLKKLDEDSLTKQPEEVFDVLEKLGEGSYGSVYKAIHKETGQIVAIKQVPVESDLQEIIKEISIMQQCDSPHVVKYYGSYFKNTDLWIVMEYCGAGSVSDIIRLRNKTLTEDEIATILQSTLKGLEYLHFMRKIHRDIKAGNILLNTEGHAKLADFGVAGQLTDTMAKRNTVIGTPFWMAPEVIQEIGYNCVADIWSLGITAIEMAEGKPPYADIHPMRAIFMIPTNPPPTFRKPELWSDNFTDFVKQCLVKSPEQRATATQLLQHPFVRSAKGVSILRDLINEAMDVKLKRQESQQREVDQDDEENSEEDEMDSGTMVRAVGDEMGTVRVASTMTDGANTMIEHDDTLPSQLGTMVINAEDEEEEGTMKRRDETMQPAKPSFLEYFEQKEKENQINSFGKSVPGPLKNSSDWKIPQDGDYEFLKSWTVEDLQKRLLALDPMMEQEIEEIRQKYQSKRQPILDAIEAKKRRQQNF
# [10] = molecular target: Serine/threonine-protein kinase MRCK alpha (Homo sapiens) (UniProt Q5VT25); conditions: at 1 µM
# [11] = molecular target: T2, Serine/threonine-protein kinase 4 (Homo sapiens); conditions: at 1 µM
# [12] = molecular target: T3, Dual specificity mitogen-activated protein kinase kinase 7 (Homo sapiens) (UniProt O14733); conditions: at 1 µM
# T3 sequence (whole entry): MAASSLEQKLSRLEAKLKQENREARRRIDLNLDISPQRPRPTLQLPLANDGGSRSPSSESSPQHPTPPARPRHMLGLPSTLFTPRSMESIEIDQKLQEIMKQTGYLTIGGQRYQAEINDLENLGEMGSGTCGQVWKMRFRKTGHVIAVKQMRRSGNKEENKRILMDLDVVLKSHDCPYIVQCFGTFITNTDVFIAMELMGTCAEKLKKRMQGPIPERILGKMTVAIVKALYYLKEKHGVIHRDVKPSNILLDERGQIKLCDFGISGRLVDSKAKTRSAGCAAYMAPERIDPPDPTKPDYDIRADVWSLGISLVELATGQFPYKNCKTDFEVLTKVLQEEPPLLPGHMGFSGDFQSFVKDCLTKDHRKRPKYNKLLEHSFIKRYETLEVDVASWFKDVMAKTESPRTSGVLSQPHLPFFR
# [13] = molecular target: T3, Dual specificity mitogen-activated protein kinase kinase 7 (Homo sapiens); conditions: at 10 µM
# [14] = molecular target: Mitogen-activated protein kinase kinase kinase 9 (Homo sapiens) (UniProt P80192); conditions: at 1 µM
# [15] = molecular target: Serine/threonine-protein kinase MRCK beta (Homo sapiens) (UniProt Q9Y5S2); conditions: at 1 µM
# [16] = molecular target: Serine/threonine-protein kinase MRCK beta (Homo sapiens) (UniProt Q9Y5S2); conditions: at 10 µM
# [17] = molecular target: Ribosomal protein S6 kinase alpha-4 (Homo sapiens) (UniProt O75676); conditions: at 1 µM
# Ribosomal protein S6 kinase alpha-4 (Homo sapiens), sequence (O75676 whole entry, looked up): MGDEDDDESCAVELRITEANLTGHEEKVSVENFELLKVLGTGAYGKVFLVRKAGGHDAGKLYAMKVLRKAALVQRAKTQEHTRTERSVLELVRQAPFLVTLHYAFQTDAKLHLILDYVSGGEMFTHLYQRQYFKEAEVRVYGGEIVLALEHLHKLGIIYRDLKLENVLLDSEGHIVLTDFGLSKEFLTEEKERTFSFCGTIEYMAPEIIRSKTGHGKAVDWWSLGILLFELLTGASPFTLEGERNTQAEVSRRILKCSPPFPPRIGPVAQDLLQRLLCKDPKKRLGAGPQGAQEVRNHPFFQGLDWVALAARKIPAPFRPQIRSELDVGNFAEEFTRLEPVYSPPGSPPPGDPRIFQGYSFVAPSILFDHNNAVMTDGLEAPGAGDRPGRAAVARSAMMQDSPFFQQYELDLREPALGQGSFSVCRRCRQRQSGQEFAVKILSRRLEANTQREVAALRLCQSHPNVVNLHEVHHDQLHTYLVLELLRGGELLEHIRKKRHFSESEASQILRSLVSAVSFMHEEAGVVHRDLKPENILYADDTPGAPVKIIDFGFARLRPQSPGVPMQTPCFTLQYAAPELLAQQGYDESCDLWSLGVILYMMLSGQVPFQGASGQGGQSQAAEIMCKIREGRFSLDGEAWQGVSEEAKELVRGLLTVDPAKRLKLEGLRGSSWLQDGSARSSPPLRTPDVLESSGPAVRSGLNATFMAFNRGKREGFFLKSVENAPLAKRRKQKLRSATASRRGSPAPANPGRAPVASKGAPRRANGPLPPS
# [18] = molecular target: Ribosomal protein S6 kinase alpha-4 (Homo sapiens) (UniProt O75676); conditions: at 10 µM
# [19] = molecular target: SRSF protein kinase 3 (Homo sapiens) (UniProt Q9UPE1); conditions: at 1 µM
# SRSF protein kinase 3 (Homo sapiens), sequence (Q9UPE1 whole entry): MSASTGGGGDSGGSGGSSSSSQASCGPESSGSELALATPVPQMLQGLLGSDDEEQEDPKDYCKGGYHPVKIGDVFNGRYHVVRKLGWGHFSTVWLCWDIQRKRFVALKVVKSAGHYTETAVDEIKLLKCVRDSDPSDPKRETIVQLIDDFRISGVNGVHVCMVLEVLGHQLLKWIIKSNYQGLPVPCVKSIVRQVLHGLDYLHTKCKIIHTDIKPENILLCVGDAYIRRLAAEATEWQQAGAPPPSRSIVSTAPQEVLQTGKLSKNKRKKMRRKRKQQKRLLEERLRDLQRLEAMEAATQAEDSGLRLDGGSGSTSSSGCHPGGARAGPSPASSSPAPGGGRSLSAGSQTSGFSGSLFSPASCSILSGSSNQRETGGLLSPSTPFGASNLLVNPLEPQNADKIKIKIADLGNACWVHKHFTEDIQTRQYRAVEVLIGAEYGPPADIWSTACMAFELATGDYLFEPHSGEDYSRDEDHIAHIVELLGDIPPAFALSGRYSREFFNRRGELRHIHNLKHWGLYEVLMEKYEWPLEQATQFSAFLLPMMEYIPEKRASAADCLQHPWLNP
# [20] = molecular target: SRSF protein kinase 3 (Homo sapiens) (UniProt Q9UPE1); conditions: at 10 µM
Structure (SMILES),residual activity [1] [%],residual activity [2] [%],residual activity [3] [%],residual activity [4] [%],residual activity [5] [%],residual activity [6] [%],residual activity [7] [%],residual activity [8] [%],residual activity [9] [%],residual activity [10] [%],residual activity [11] [%],residual activity [12] [%],residual activity [13] [%],residual activity [14] [%],residual activity [15] [%],residual activity [16] [%],residual activity [17] [%],residual activity [18] [%],residual activity [19] [%],residual activity [20] [%]
COc1cc2nccc(Oc3ccc(NC(=O)Nc4cc(C)on4)c(Cl)c3)c2cc1OC,49,21,66,61,61,102,107,80,56,–,–,–,–,–,–,–,–,–,–,–
COc1ccc(CNC(=O)Nc2ncc([N+](=O)[O-])s2)cc1,–,–,–,76,–,104,114,129,105,118,108,–,–,–,–,–,–,–,–,–
O=C(c1cc2cc(O)ccc2[nH]1)c1cc2cc(O)ccc2[nH]1,112,–,70,35,4,78,–,–,14,–,39,113,63,16,77,82,67,27,–,–
O=C(Nc1ccc(Cl)cc1)c1ccccc1NCc1ccncc1,–,–,–,–,–,–,–,–,–,–,–,–,–,99,–,–,–,101,–,–
CN(C)S(=O)(=O)c1ccc2c(c1)/C(=C/c1cc3c([nH]1)CCCC3)C(=O)N2,91,–,–,88,64,–,115,125,2,–,23,82,95,84,–,–,–,94,98,77
CN([C@@H](Cc1ccc(OS(=O)(=O)c2cccc3cnccc23)cc1)C(=O)N1CCN(c2ccccc2)CC1)S(=O)(=O)c1cccc2cnccc12,–,124,100,72,–,–,–,–,–,–,–,–,–,–,–,–,–,–,100,–
Nc1nccc(-c2c(-c3ccc(F)cc3)ncn2C2CCNCC2)n1,80,3,–,82,48,–,–,–,–,–,–,–,–,–,–,–,–,–,–,–
CCCCc1c(-c2ccc(OC)cc2)[nH]c2nccnc12,128,80,104,83,19,88,111,117,40,–,71,–,–,16,103,–,–,–,102,87
CCCC(=O)Oc1ccc2[nH]c(C(=O)c3cc4ccccc4[nH]3)cc2c1,99,–,90,97,88,102,–,103,103,102,94,104,81,80,92,79,94,99,–,88
COc1cc2ncnc(Nc3cccc(Cl)c3)c2cc1OC,47,26,64,28,21,111,103,102,74,107,–,–,–,76,102,104,–,–,104,22
O=C1C(Cl)=C(N2C(=O)CCC2=O)C(=O)c2ccccc21,–,–,–,75,91,94,101,123,–,–,76,67,78,96,100,97,96,91,98,98
CCOC(=O)c1c(C)[nH]c(/C=C2\C(=O)Nc3ccccc32)c1C,85,–,90,78,39,–,–,97,–,–,–,84,85,43,91,83,87,91,95,90
CCOc1nc(NC(=O)Cc2cc(OC)ccc2OC)cc(N)c1C#N,–,62,–,78,–,–,–,–,–,–,80,11,4,–,–,–,–,–,–,–
COc1ccc(Cl)cc1NC(=O)Nc1cc(C)nc2ccccc12,–,–,83,71,100,–,–,–,79,–,93,87,99,91,87,76,–,95,–,–
CC(C)c1nn(-c2c(Cl)cccc2Cl)c2nc(Cc3ccc(OCCO)cc3)[nH]c(=O)c12,–,90,105,99,48,102,128,91,68,106,80,84,77,86,97,83,94,84,87,76
Cn1sc(=O)n(Cc2ccccc2)c1=O,–,–,90,91,88,92,–,–,–,98,–,–,–,92,73,81,96,85,–,–
CCCCc1c(-c2ccc(O)cc2)[nH]c2nccnc12,87,73,100,83,15,–,–,–,42,–,61,–,–,16,–,–,90,85,–,–
O=C1Nc2ccccc2/C1=C\c1c(Cl)[nH]c2ccccc12,–,–,–,11,62,–,100,71,63,–,51,–,77,–,–,–,–,59,–,–
COc1ccc(-c2cnc3c(-c4ccsc4)cnn3c2)cc1,73,–,–,–,–,99,–,94,–,–,–,74,86,–,–,–,95,95,–,–
O=S(=O)(c1cccc2cnccc12)N1CCCNCC1,–,81,–,–,84,–,–,41,–,–,–,85,–,–,–,–,58,21,–,–

# Source: ChEMBL document CHEMBL2218924, “A broad activity screen in support of a chemogenomic map for kinase signalling research and drug discovery” (Biochem J, 2013)
